# Bioassay records as filed in PubChem BioAssay.
# Sampled rows, rich in hits. Any-hit rate of the full collection: about 4.1%.
# DUSP3 inh = blocks human VHR1 dual specificity phosphatase. 0.52% of 290,000 active. inhibition, % at 13.3 µM. AID 1654. recombinant VHR phosphatase, pNPP absorbance. P51452; in the data active means inhibition above about 50%
# Target sequence (P51452 whole entry, looked up): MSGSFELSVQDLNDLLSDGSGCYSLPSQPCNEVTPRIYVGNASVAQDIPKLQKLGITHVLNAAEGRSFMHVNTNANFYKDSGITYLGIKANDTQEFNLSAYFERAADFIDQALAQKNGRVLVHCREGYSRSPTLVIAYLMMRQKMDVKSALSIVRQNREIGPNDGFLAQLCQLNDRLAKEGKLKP
# Anthrax LF inh2 = inhibitors of Bacillus anthracis lethal factor protease; P15917; multiplex microsphere protease cleavage assay, LF; inhibition, % at 10 µM; 0.12% of 360,000 active; AID 588501; further: plate controls were buffer without enzyme for full effect and enzyme alone for no effect
# MazF activator = MazEF (E. coli) toxin RNase activation | AID 504720 | 0.32% of 350,000 active | activation, % at 20 µM | FAM/BHQ RNA-DNA oligo cleavage fluorescence, 5 h; in the data active means activation above about 50%
# Target sequence (P0AE70 whole entry, looked up): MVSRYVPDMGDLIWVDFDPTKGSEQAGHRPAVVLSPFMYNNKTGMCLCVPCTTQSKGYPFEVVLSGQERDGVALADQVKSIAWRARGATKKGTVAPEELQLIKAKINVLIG
# Autofluor counter = compound fluorescence in toxin protease inhibitor counterscreen; compound autofluorescence counterscreen, microsphere flow cytometry; stronger effect = higher value; fluorescence intensity (test concentration not listed); 3.1% of 360,000 active; AID 624483; in the data active means fluorescence intensity above about 16000; inconclusive means no clear call, values can overlap the other calls
# BoNT A protease = BoNT A light chain protease inhibition; inhibition, % at 10 µM; multiplex microsphere protease substrate cleavage, flow cytometry; 0.17% of 360,000 active; AID 588499; further: plate controls were buffer without enzyme for full effect and enzyme alone for no effect
# BoNT-F LC inh = BoNT F light chain protease inhibition; Multiplex microsphere protease cleavage assay, flow cytometry; inhibition, % at 10 µM; 0.22% of 360,000 active; in the data active means inhibition above about 35%, passing the limit was not always enough; inconclusive means no clear call, values can overlap the other calls; further: plate controls were buffer without enzyme for full effect and enzyme alone for no effect
# * marks the source's active call; other numbers are inactive results; ? = inconclusive; / = no result given; ! = not active in a repeat. Unless noted, no stated cut-off is given here; in the data, active means inhibition above about 30%; inconclusive means no clear call, values can overlap the other calls; inactive means below that.
SMILES,DUSP3 inh,Anthrax LF inh2,MazF activator,Autofluor counter,BoNT A protease,BoNT-F LC inh
COCCn1cc(C(=S)N2CCCCC2)c2ccccc21,-2,-2,7,4380,-1,0
CS(=O)(=O)CCC(C(=O)Nc1ccc2c(c1)OCO2)N1Cc2ccccc2C1=O (stereo not drawn),57*,-1,9,5805,1,-1
Oc1ccc2oc3c(c2c1/C=N/n1cnnc1)CCCC3,2,-1,0,21898*,?,-11
CCC(=O)N(CCC(c1ccco1)c1ccccc1OC)Cc1cccs1 (stereo not drawn),2,-1,5,23755*,0,0
N#Cc1nc(COc2ccc(F)cc2)oc1N1CCC(Cc2ccccc2)CC1,-4,-5,-10,16803*,-1,-3
COc1cccc(C(=O)N(CN2CCCC2=O)c2cc(C)on2)c1,1,1,0,22265*,?,-1
Cc1cc(C(C)(C)C)cc(C)c1CCNC(=O)c1c(C)noc1C,/,-2,-7,5915,3,-3
COc1ccc(OC)c(CN2CCN(C(=O)CNC(=O)c3ccc(C(C)(C)C)cc3)CC2)c1,/,0,4,4043,0,-5
COc1cc(NC(=O)c2cnc(NCc3ccccc3)nc2C)cc(OC)c1OC,61,0,7,3393,0,12
CC(=NNC(=S)Nc1cccc(Cl)c1)c1ccccn1,/,41*,7,4466,10,63*
Cc1ccc(-c2n[nH]c(=S)n2Cc2ccccc2)cc1,-14,-1,1,22893*,?,3
O=C1C2C3C=CC(CC3)C2C(=O)N1c1ccc(Cl)cc1 (stereo not drawn),16,/,7,/,/,/
CC1CCN(S(=O)(=O)c2ccc3c(c2)N(CC(=O)NCCCN2CC(C)CC(C)C2)C(=O)CS3)CC1 (stereo not drawn),56*,-1,11,5707,0,-2
CCC(c1nnnn1-c1ccc2c(c1)OCCO2)N1CCN(c2ccccc2OC)CC1 (stereo not drawn),/,-1,/,4342,0,-2
CN(C)c1ccc(C=Nc2ccc(N(C)C)cc2)cc1,26,-8,40,1945,1,-31
CCOC(=O)C1CCCN(CCCc2ccccc2)C1 (stereo not drawn),38,3,2,23848*!,0,4
CCOc1cc(CNc2ncc(-c3ccc(OC)cc3)n2C)ccc1O,13,-4,-1,20656*,0,-4
O=C(Nc1ccn(Cc2ccccc2F)n1)c1ccc(COc2ccc(Br)cc2)cc1,-2,-3,-5,24596*,?,-4
Cc1ccc(-n2c(CCC(=O)O)ccc2-c2cccs2)cc1,0,4,-26,23564*,-2,-2
COCCNC(=O)CN1C(=O)COc2ccc(S(=O)(=O)N3CC(C)CC(C)C3)cc21 (stereo not drawn),29,-10,7,5910,-1,2
COc1ccc2nc(C)cc(SCC(=O)NNC(=O)COc3ccc(C)cc3)c2c1,41,-4,51*,8511,0,7
O=C(NCC1CCCO1)c1nn2c(C(F)(F)F)cc(-c3cc(Br)cs3)nc2c1Br (stereo not drawn),18,1,71*,5866,3,4
Cc1noc(C)c1NC(=O)N(C)C[C@H]1OCc2cnnn2CCCC(=O)N([C@@H](C)CO)C[C@H]1C,/,5,6,3168,0,0
CC1=CC(=O)C(C(C)C)=C/C1=C(\c1cc(C(C)C)c(OP(=O)(O)O)cc1C)c1ccccc1C(=O)O,16,1,-2,3246,1,7
CCOC(=O)c1nn(-c2ccccc2)c2nc(-c3ccc(OC)cc3)c(C#N)c(=O)n12,1,-2,3,2378,0,-8
SMILES,DUSP3 inh,Anthrax LF inh2,MazF activator,Autofluor counter,BoNT A protease,BoNT-F LC inh
CC(=O)Nc1cccc(NC(=O)C2CC(=O)N(CCc3ccc(F)cc3)C2)c1 (stereo not drawn),38,-2,-10,5901,-2,0
Cc1ccc(C(=O)N2CCOCC2)cc1S(=O)(=O)N1CCOCC1,4,-2,5,5328,-1,-8
CC(=O)c1sc2nc(CSc3nnnn3-c3ccccc3)[nH]c(=O)c2c1C,8,-1,-39,4075,3,0
COC(=O)Nc1ccc(S(=O)(=O)N2CCCc3ccccc32)cc1,-7,-1,-5,16570*,-1,-2
Cc1cc(C)n2nc(CC(=O)NC3CCCCCC3)nc2n1,3,-2,2,19846*,-1,-4
O=C(NCCc1nccs1)C1CCC(=O)N(Cc2cccc(C(F)(F)F)c2)C1 (stereo not drawn),15,3,7,6244,0,3
CCN(CC)c1ccc(C2C(C(=O)OC)=C(C)NC(C)=C2C(=O)OC)cc1,-13,-3,3,22496*,1,2
COc1cc(CN2C[C@@H](CO)O[C@@H](n3cnc4c(N5CCOCC5)ncnc43)C2)cc(OC)c1OC,/,-7,/,4008,0,-4
Clc1ccccc1CSc1ncn(-c2ccccc2)n1,12,2,-7,21905*,2,0
CCCn1cc(CN2CCC(n3nccc3NC(=O)C(OC)c3ccccc3)CC2)c(C)n1 (stereo not drawn),40,1,10,4756,-1,-2
COc1ccc(OC)c(NC(=O)c2csc(Cl)c2OC)c1,11,2,1,3310,-3,-30
CCOc1ccccc1C(=O)NC(C)CCc1ccccc1 (stereo not drawn),/,-6,7,4124,1,-4
Cc1cccc(OC(C)C(=O)N2CCCc3ccccc32)c1 (stereo not drawn),-4,0,-6,2481,0,-7
COc1cccc(CN2CC(C(=O)NCc3ccc(C)o3)CCC2=O)c1 (stereo not drawn),13,4,2,5868,-1,11
COc1ccc(C(=O)NCC(=O)OCC(=O)N2CC(C)CC(C)C2)cc1 (stereo not drawn),10,3,-2,17297*,-20,-389
COc1ccc(C(=O)CCC(=O)O)c(C)c1,13,-4,0,22646*,1,1
CC1CC(C)(C)CC2(C1)NC(=O)N(CC(=O)N(Cc1ccccc1)c1ccccc1)C2=O (stereo not drawn),/,-2,2,5671,2,-3
Cc1ccc2nc3c(cc(C(=O)NCC4CCCO4)c(=N)n3CC3CCCO3)c(=O)n2c1 (stereo not drawn),-10,33*,2,3882,1,2
Cc1cc(OCCCC(=O)NCCc2ccccn2)ccc1Cl,7,-2,60*,3979,1,5
CC(C)(C)c1ccc(OCC(=O)N2CCCCCC2)c(Br)c1,20,-3,3,3478,1,-3
